Rows were chosen to be rich in hits. Some 7.5% of all compounds tested hit in one or more screens of this group.
HCMV inh – qHTS Assay for inhibitors of the human cytomegalovirus (HCMV) | HFF cells, HCMV-luciferase reporter, 72 h; hits give low values | activity change, negative = inhibition, % at 57.5 µM | hit rate 4.5% among 410,000; in the data active means activity change below about -60%; inconclusive means no clear call, values can overlap the other calls; inactive means above about -39%
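Human foreskin fibroblasts infected with luciferase-reporter HCMV at MOI 1 PFU/cell, compounds at two doses. Luciferase measured 72 h post infection; normalized to buffer-only basal and Salinomycin (10uM) controls.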
HCV inhibitor – qHTS Assay for Inhibitors of Hepatitis C Virus (HCV). Huh7.5.1 HCVcc-Cre infection, luciferase reporter, 44 h. Potency, µM (top dose mostly 41.8 µM), actives largely listed as inhibitors. hit rate 3.4% among 340,000
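Cells (1,000/well) were plated 4 h before compound, then infected with HCVcc-Cre virus (~0.5 moi). After 44 h further culture, infection was read as luciferase luminescence following a 15 min substrate incubation at room temperature.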
VACV Venus inh – qHTS for Stage-Specific Inhibitors of Vaccinia Orthopoxvirus: Venus Reporter Primary qHTS; Vaccinia virus Venus reporter expression, fluorescence; Potency, µM (top dose mostly 36.5 µM), actives largely listed as inhibitors; hit rate 0.46% among 330,000; AID 720580, 2013; calls by dose curve; tested in A549 cells; further: nearly all actives have a fitted effect of over 30% in size
VACV mCherry inh – qHTS for Stage-Specific Inhibitors of Vaccinia Orthopoxvirus: mCherry Reporter Primary qHTS. Vaccinia virus mCherry reporter infection, fluorescence. Potency, µM (titrated, usually from 36.5 µM), actives largely listed as inhibitors. hit rate 0.63% among 310,000. AID 720579, 2013; calls by dose curve; tested in A549 cells; further: nearly all actives have a fitted effect of over 35% in size
FMDV antiviral – High Throughput Screening for Foot and Mouth Disease Virus Antivirals | FMDV antiviral cell-based qHTS | Potency, µM (titrated, usually from 57.9 µM), usual class: inhibitors | hit rate 1.2% among 410,000 | AID 1159524, 2015; calls by dose curve; tested in HEK293T cells; further: read-out not given here; nearly all actives have a fitted effect of over 45% in size
Giardia FBPA inh – qHTS Assay for Inhibitors of Fructose-1,6-bisphosphate Aldolase from Giardia Lamblia. A8B2U2. purified Giardia FBPA. Potency, µM (titrated, usually from 59.6 µM), hits mostly inhibitors. hit rate 0.71% among 290,000. AID 2451, 2010; further: nearly all actives have a fitted effect of over 55% in size
Target sequence (A8B2U2 whole entry, looked up): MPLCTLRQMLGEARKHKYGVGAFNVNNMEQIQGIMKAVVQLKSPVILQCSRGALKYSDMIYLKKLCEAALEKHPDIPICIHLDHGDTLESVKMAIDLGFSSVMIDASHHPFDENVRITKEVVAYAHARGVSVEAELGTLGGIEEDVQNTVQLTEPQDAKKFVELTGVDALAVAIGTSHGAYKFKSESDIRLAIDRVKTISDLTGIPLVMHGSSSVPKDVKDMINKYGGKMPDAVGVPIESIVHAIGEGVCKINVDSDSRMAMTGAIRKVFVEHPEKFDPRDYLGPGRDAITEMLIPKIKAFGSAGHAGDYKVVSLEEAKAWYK
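Giardia FBPA (40 nM reagent) was preincubated 10 min at RT with compound (up to 57.5 uM final), then substrate plus GAPDH/TPI/NAD/arsenate coupling system with diaphorase/resazurin was added; resorufin fluorescence (525/598 nm) was read after 20 min.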
Numbers stand for hits; - = inactive; ? = inconclusive; . = no result shown; ! = a repeat was not active. Unless noted, the call rests on the fitted dose curve; in most records, active means well fitted curve in the direction sought with a large enough effect; inconclusive means small, poorly fitted or top-dose-only effect, or another doubt; inactive means no such curve, though single readings can be large; an effect the other way counts as inactive or inconclusive.

SMILES | HCMV inh | HCV inhibitor | VACV Venus inh | VACV mCherry inh | FMDV antiviral | Giardia FBPA inh
COc1ccc(NC(=O)C(Cc2ccccc2)NS(=O)(=O)c2ccc3c(c2)CCC(=O)N3)c(OC)c1 (stereo not given) | -102 | . | - | - | - | .
CC1CN(C(=O)CCC(=O)N2CCCCC2)c2ccccc2O1 (stereo not given) | - | - | - | - | - | -
CCCCN(CC)CCNC(=O)Cn1cc2c(n1)-c1c(oc(C(=O)N3CCCC3)c1C)CC2 | -61.5! | - | - | - | - | ?
N#C/C(=C\C1CC=CCC1)c1nc2ccccc2[nH]1 (stereo not given) | -82 | ? | . | . | ? | -
CC(=O)N1CCc2c(sc3c2c(=O)n(-c2ccccc2)c(=O)n3CC(=O)Nc2ccccc2C)C1 | - | . | - | - | - | .
CCc1nc(C)c(C(=O)N2CCCC(C(=O)Nc3cccc(-c4cccc(C)c4)c3)C2)o1 (stereo not given) | - | 11.2µM | - | - | - | .
COc1ccc(-n2c(=O)[nH]cc(C(=O)Nc3ccccc3)c2=O)cc1 | -64 | - | - | - | - | -
Cc1ccccc1-c1nnc(SCC(=O)NCC2CCCO2)o1 (stereo not given) | - | - | . | . | - | .
Cc1cc(C(=O)COC(=O)C2=COCCO2)c(C)n1-c1ccc2c(c1)OCO2 | - | - | . | . | - | -
COc1ccc(Nc2nc(N)nc(CN3CCc4ccccc4C3)n2)cc1 | - | - | - | - | - | -
O=C(Nc1ccccc1N1CCOCC1)c1cccc2c(Br)cccc12 | ? | 5.6µM | . | . | - | -
O=C(Nc1ccc(N2CCN(C(=O)c3ccco3)CC2)c(Cl)c1)c1c(F)c(F)c(F)c(F)c1F | - | ? | - | - | 28µM | -
CCN(CC)C(=O)CSc1nc(N)c(C(=O)Nc2ccc(OC)cc2)s1 | ? | - | ? | 12.6µM | - | -
O=C1CCCCC1Sc1nnc(-c2ccc3c(c2)OCO3)o1 (stereo not given) | ? | - | - | - | 3.98µM | -
C/C(=N/NC(=O)c1ccncc1)c1ccc(NC(=O)c2ccc(Cl)cc2Cl)cc1 | - | - | - | - | - | .
Cc1ccc(C(C)CCN2CCOc3ccc(CN4CCOCC4)cc3C2)o1 (stereo not given) | . | . | - | - | - | .
Cc1c(CN(C)C(=O)C2CCC(=O)N(Cc3ccccc3F)C2)[nH]c2ccccc12 (stereo not given) | - | . | - | - | ? | .
O=C(Nc1ccccc1F)N1CC(=O)N2[C@H](CO)[C@@H](c3ccc(Br)cc3)[C@@H]2C1 | - | . | . | . | . | .
O=C(/C=C/c1cccc2ccccc12)c1ccncc1 | -83 | 16µM | ? | ? | 14µM | -
O=C(Nc1ccncc1)c1ccc(-c2ccccc2)cc1 | -77 | 10µM | ? | - | - | -
COc1ccc(/C=C2\SC(=N)N(c3nccs3)C2=O)cc1OC | -93.7 | ? | - | - | ? | -
Cc1ccc(F)c(S(=O)(=O)NC(=O)C2(C)CCN2C(=O)Cc2cc(F)ccc2F)c1 (stereo not given) | - | . | - | - | - | .
Cc1c(-c2ccc(Cl)cc2)c(=O)oc2c(CN3CCN(C)CC3)c(O)ccc12 | - | . | - | - | - | .
COc1ccc(/C=C/C(=O)Nc2ccccc2F)cc1S(=O)(=O)N1CCOCC1 | - | 10µM | - | - | 25.1µM | .
COc1cc(OC)cc(-c2sc3ccccc3c(=O)c2I)c1 | . | . | . | . | . | -
SMILES | HCMV inh | HCV inhibitor | VACV Venus inh | VACV mCherry inh | FMDV antiviral | Giardia FBPA inh
C=CCOc1ccc(CNc2ccc3[nH]c(=O)[nH]c3c2)cc1OC | - | - | - | - | - | ?
O=C(Nc1c(-c2ccccc2)[nH][nH]c1=O)c1ccccc1 | - | . | - | - | - | .
CCOc1ccccc1NC(=O)/C=C/c1ccc(S(=O)(=O)N2CCOCC2)cc1 | - | 10µM | - | - | - | .
CCCc1nc2ccc(C)cn2c1Cc1ccccc1C(F)(F)F | -69 | . | - | - | - | .
Cc1cc(C)c(S(=O)(=O)N2CCN(C(=O)CC(C)n3nc(C)nc3C)CC2)c(C)c1 (stereo not given) | -73.7 | . | - | - | - | .
O=C(Nc1ccc(F)cc1)c1cc(S(=O)(=O)N2CCCCC2)cs1 | -83.7 | ? | . | . | ? | -
Cc1cc(-n2c(SCC(=O)Nc3ccc(Br)cc3)nc3n[nH]c(C)c3c2=N)ccc1Cl | -75 | - | . | . | - | -
CS(=O)(=O)c1nc(-c2ccc(Br)cc2)cc(-c2ccccc2)c1C#N | -98.8 | ? | . | . | ? | -
COc1ccc(C2C(C#N)=C(C)NC3=C2C(=O)c2ccccc23)cc1 (stereo not given) | ? | - | - | - | - | -
CN(C)c1ccccc1C(=O)c1ccccc1N(C)C | - | 3.98µM | ? | ? | - | -
CC(Oc1ccccc1)C(=O)NC1=NCCS1 (stereo not given) | - | ? | - | - | - | -
CCCCc1ccc(NC(=O)CSc2nnc(C)c(=O)n2N)cc1 | - | - | . | . | - | -
Cc1nn(-c2ccccc2)c(C)c1NC(=O)COC(=O)CC(C)c1ccccc1 (stereo not given) | -62.5 | ? | - | - | - | .
Fc1ccc(COc2ccc(Br)cc2CNCc2ccncc2)cc1 | ? | 10µM | . | . | ? | -
CCOc1ccc(NC(=O)Cn2c(=O)n(Cc3ccc4c(c3)OCO4)c(=O)c3ccc(C(=O)NC4CCCCC4)cc32)cc1 | - | . | - | - | - | .
CCOC(=O)c1nnn(-c2nn3nnnc3c3ccccc23)c1C | - | - | ? | 8.9µM | - | -
Cc1ccc(C(=O)c2cn(Cc3ccccc3)c3ccccc3c2=O)cc1 | -63 | . | - | - | - | .
CC1=C(c2ccc(C(C)C)cc2)S(=O)(=O)N=C1N1CCN(C(=O)c2ccco2)CC1 | - | - | - | - | ? | .
CCOC(=O)C1CCCN(C(=O)c2ccc3c(=O)n(Cc4ccccc4OC)c(=S)[nH]c3c2)C1 (stereo not given) | -93.9 | ? | . | . | - | .
O=C(N/N=C\c1c(O)ccc2ccccc12)c1cncc(Br)c1 | -100.2 | ? | - | ? | - | -
O=S(=O)(NCC(c1cccnc1)N1CCN(c2ccc(F)cc2)CC1)c1cc(F)ccc1F (stereo not given) | - | - | - | - | - | .
CCCCN(C(=O)c1cc(S(=O)(=O)N2CCCCC2)ccc1Cl)c1c(N)n(CCC)c(=O)[nH]c1=O | - | - | - | - | - | .
O=C1c2cccc3cc([N+](=O)[O-])cc(c23)C(=O)N1CC1CCCO1 (stereo not given) | -63 | ? | - | - | - | -
Clc1ccc(C2=Nn3c(Cn4nnc5ccccc54)nnc3SC2)cc1 | - | - | - | - | - | -
CCC(=O)N1CCN(c2ccccc2NC(=S)NC(=O)c2ccco2)CC1 | - | . | - | - | - | .
Nc1ccc(-c2cnc(N)c(C(=O)c3cccnc3)n2)cn1 | . | ? | 10µM | ? | - | .
Cc1ccc([N+](=O)[O-])cc1S(=O)(=O)N1CCn2cccc2C1c1ccc(F)c(F)c1 (stereo not given) | - | . | - | - | ? | .
CCCCCCCCOc1ccc(C2CC(=O)NC2=O)cc1 (stereo not given) | - | - | . | . | - | -
COc1ccccc1N(C)S(=O)(=O)c1ccc(C(=O)NCCc2ccc(F)cc2)cc1 | - | ? | - | - | - | -

From PubChem
